The supplement of paper PMC10849652
Of roughly 7,900 targets only a part is listed; those with a hit were picked by preference. About 0.6% of all pairs of compound and target were hits. Values without a mark were called inactive.

Experiments:
Assay in all cases: log2 fold change, soluble protein after heating vs DMSO (PISA); higher = thermal stabilisation; K562 cells, 10 uM, 30 min; active = over 0.2 and 3.5 SD of the protein, either way, in both replicates (recomputed)
erlotinib = compound: C#Cc1cccc(Nc2ncnc3cc(OCCOC)c(OCCOC)cc23)c1 [erlotinib]
How it was run: (§1)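 Thermal stability values are relative to control samples and come from duplicates. They are expressed as log2 fold changes. For measurement, K562 cells (2×10^6 cells/mL) received 10 μM compound for 30 min, and aliquots were heated for 3 min over 48°C-58°C, pooled, and extracted at 4°C in PBS with 0.5% NP-40. Soluble protein, the supernatant after 21,000xg for 90 min, was quantified by TMTpro 16plex LC-MS/MS with equalised channel sums.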

[1] = compound: C/C(=N\NC(=O)C1=CC(=CC=C1)S(=O)(=O)N2CCOCC2)/C3=C(C=CC(=C3)Cl)O
How it was run: as §1

[2] = compound: C1=CC(=C(C=C1Cl)C2=NC3=NC=CN=C3C(=N2)NC4=CC=NC=C4)F
How it was run: as §1

[3] = compound: C1=CC(=CC=C1C2=NC3=C(N2)C=C(C=C3)C(=O)N)OC4=CC=C(C=C4)Cl
How it was run: as §1

[4] = compound: C1=CC2=C(C=CC(=C2)/C=C\3/C(=O)NC(=NCC4=CC=CS4)S3)N=C1
How it was run: as §1

[5] = compound: C1=CC2=NC=CN=C2C=C1/C=C/3\C(=O)NC(=O)S3
How it was run: as §1

[6] = compound: C1=CC=C(C=C1)C2=NC(=C(N2)C3=CC=NC=C3)C4=CC(=C(C=C4)Cl)O
How it was run: as §1

[7] = compound: C1=CC=C2C(=C1)C3=NNC4=CC=CC(=C43)C2=O
How it was run: as §1

[8] = compound: C1CCN(C1)C(=O)NC2=CC=CC(=C2)NC3=NC=C(C(=N3)NCCC4=CN=CN4)Br
How it was run: as §1

[9] = compound: C1CN(CCC1(CC2=CC=C(C=C2)Cl)N)C3=NC=NC4=C3C=CN4
How it was run: as §1

Chain of UniProt Q9H257 (Q9H257 whole entry, looked up): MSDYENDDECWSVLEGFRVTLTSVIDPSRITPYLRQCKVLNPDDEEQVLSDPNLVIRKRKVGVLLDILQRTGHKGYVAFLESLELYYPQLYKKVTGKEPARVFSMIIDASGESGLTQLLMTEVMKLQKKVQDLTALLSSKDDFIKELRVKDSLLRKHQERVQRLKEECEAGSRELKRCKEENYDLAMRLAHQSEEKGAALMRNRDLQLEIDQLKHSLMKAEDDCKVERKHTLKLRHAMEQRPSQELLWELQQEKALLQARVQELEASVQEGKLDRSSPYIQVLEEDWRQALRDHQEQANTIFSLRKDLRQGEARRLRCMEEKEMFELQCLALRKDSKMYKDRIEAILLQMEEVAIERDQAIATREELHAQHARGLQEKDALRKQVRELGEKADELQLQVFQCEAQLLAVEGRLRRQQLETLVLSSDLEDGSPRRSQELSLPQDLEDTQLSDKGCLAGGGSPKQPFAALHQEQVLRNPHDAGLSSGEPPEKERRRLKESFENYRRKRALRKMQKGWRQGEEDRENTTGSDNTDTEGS
Chain of UniProt Q99807 (Q99807 whole entry, looked up): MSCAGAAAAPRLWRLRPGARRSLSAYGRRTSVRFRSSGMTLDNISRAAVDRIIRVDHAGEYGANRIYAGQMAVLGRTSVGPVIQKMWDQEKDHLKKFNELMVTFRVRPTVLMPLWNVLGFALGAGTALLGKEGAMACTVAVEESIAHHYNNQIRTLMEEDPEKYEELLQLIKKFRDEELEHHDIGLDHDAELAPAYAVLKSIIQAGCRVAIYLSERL
Chain of UniProt O14936 (O14936 whole entry, looked up): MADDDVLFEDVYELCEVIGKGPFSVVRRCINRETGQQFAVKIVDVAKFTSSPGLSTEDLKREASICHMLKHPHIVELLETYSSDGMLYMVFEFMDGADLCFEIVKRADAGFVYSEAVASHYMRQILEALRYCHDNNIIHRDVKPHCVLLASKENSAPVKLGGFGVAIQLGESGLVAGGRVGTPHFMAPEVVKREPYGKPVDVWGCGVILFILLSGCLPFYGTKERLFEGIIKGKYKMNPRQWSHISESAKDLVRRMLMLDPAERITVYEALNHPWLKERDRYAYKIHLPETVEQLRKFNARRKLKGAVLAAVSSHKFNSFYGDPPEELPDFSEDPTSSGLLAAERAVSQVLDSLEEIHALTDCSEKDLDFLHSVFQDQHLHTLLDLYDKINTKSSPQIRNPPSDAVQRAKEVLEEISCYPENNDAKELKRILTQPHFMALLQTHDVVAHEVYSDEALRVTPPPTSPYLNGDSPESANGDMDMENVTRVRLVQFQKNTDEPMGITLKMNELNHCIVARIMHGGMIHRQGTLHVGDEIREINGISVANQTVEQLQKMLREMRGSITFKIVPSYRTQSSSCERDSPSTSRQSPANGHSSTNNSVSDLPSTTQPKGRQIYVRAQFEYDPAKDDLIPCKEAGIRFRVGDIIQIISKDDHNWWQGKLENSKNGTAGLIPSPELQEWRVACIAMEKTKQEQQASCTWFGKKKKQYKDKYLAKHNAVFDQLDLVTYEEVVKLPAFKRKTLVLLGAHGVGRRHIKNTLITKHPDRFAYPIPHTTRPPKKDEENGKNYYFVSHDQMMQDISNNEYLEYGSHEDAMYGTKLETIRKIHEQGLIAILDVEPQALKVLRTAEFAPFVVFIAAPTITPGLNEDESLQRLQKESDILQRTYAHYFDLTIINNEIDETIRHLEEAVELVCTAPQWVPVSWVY
Chain of UniProt Q9UNS2 (Q9UNS2 whole entry, looked up): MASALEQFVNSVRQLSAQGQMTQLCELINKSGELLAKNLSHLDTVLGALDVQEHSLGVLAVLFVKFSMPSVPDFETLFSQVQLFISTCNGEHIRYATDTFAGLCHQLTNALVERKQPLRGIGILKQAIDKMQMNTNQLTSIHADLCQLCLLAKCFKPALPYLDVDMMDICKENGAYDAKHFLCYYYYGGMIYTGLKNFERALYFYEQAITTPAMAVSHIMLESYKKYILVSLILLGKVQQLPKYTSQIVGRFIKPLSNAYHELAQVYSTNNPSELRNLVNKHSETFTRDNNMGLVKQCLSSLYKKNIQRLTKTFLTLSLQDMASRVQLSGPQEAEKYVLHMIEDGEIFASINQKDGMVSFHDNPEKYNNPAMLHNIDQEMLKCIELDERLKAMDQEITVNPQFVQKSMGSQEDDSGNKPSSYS
Chain of UniProt Q9BSQ5 (Q9BSQ5 whole entry, looked up): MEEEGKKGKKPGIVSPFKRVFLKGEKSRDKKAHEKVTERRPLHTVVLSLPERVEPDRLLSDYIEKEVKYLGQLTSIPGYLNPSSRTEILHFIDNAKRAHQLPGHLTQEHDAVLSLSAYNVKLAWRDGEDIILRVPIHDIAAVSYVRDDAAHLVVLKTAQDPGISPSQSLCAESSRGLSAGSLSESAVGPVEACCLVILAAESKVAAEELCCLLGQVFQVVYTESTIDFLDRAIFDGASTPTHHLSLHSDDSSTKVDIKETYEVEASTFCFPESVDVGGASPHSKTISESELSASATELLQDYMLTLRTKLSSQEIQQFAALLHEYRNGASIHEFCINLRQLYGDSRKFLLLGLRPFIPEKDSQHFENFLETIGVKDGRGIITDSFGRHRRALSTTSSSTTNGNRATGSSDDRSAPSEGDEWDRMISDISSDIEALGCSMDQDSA
Chain of UniProt Q9HCH3 (Q9HCH3 whole entry, looked up): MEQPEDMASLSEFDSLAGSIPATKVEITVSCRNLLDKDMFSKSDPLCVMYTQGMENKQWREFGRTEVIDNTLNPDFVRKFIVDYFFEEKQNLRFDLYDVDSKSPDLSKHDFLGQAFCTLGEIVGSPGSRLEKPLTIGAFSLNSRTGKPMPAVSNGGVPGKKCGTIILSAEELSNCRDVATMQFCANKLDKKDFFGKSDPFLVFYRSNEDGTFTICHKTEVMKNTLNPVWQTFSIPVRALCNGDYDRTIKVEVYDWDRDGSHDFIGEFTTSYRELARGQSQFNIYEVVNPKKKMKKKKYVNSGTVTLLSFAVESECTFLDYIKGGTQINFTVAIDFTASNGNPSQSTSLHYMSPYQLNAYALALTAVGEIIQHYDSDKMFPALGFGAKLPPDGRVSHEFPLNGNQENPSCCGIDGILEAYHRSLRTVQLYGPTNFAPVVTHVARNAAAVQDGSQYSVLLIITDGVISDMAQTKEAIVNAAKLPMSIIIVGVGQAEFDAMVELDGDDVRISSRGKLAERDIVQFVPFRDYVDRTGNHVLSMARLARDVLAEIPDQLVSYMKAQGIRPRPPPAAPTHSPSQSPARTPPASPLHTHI
Chain of UniProt Q92851 (Q92851 whole entry, looked up): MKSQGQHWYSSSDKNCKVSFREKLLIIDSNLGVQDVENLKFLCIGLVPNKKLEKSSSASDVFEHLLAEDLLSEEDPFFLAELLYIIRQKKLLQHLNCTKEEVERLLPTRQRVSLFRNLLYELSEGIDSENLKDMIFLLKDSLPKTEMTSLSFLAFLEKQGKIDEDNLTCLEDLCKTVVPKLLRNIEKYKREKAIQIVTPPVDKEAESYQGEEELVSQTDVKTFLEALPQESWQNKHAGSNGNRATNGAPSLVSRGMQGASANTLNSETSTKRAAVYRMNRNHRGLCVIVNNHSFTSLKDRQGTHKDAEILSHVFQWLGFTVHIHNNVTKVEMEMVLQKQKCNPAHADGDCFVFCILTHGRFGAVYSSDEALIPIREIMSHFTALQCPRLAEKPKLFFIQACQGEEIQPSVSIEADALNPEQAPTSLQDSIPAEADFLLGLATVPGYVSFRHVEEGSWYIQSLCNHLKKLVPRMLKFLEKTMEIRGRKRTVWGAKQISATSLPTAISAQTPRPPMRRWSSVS
Chain of UniProt Q13286 (Q13286 whole entry, looked up): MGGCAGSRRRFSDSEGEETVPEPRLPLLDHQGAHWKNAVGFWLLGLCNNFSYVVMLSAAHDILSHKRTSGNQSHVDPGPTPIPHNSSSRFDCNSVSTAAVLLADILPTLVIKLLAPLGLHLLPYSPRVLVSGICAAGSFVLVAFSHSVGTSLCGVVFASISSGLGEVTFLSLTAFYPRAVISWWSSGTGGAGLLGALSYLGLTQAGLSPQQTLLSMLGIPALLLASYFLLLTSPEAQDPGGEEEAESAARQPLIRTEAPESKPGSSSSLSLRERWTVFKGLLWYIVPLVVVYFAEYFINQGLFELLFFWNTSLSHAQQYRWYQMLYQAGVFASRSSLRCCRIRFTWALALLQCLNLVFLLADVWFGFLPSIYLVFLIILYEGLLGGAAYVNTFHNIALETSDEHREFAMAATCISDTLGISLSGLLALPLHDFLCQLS
Chain of UniProt Q2TAC2 (Q2TAC2 whole entry, looked up): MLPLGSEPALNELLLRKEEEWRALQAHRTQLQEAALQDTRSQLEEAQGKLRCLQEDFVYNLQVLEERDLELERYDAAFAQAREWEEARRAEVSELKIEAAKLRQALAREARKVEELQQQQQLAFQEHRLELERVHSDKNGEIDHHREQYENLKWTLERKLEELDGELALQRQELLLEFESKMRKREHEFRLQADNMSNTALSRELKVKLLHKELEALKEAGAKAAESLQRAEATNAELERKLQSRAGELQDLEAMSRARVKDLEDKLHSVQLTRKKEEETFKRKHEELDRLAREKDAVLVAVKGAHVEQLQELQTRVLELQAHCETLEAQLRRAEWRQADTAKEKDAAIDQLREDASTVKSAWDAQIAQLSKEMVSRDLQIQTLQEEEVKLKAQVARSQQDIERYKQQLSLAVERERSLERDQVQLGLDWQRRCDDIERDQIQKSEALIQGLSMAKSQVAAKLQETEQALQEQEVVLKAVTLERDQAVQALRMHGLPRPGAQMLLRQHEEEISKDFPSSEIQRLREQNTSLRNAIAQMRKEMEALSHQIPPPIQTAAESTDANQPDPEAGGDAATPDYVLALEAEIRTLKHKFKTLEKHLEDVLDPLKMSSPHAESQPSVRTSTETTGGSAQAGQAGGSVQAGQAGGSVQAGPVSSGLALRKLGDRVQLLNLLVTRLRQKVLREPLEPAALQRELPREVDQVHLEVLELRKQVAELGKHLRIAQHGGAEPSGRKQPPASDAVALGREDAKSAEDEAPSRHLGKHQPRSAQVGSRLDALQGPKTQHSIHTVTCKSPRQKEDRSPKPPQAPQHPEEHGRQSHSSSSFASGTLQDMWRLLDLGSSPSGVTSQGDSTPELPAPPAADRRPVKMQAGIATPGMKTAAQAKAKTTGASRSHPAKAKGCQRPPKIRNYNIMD

Target | log2 fold change (erlotinib) | log2 fold change [1] | log2 fold change [2] | log2 fold change [3] | log2 fold change [4] | log2 fold change [5] | log2 fold change [6] | log2 fold change [7] | log2 fold change [8] | log2 fold change [9]
COQ7 (UniProt Q99807) | 0.082 | -0.014 | 0.075 | 0.023 | -0.005 | 0.068 | -0.024 | -0.009 | 0.02 | 0.052
CKS2 (UniProt P33552) | – | 0.125 | – | – | 0.116 | -0.001 | – | -0.032 | 0.022 | 0.02
CASK (UniProt O14936) | -0.018 | -0.07 | – | 0.01 | 0.038 | – | – | -0.136 | – | –
CCM2 isoform 2 (UniProt Q9BSQ5) | 0.142 | – | -0.042 | 0.035 | – | 0.083 | 0.013 | – | 0.09 | 0.16
CS (UniProt F8VU34) | – | – | – | – | – | 0.06 | – | – | – | –
CD68 (UniProt P34810) | -0.13 | – | – | 0.022 | – | 0.094 | – | – | – | –
CASP9 (UniProt P55211) | – | 0.059 | -0.016 | – | -0.049 | – | -0.02 | 0.048 | -0.054 | -0.218
CEP128 (UniProt Q6ZU80) | – | -0.163 | – | – | 0.199 | 0.158 | – | -0.037 | 0.141 | -0.003
COPS3 isoform 2 (UniProt Q9UNS2) | – | -0.24 | -0.075 | – | 0.214 | -0.125 | -0.568 | -0.126 | 0.176 | -0.052
CNN1 (UniProt P51911) | – | 0.062 | 0.055 | – | 0.063 | – | – | 0.041 | -0.129 | 0.118
CNRIP1 (UniProt Q96F85) | -0.065 | – | 0.045 | 0.045 | – | – | -0.115 | – | – | –
CLPTM1L (UniProt G5E9Z2) | – | 0.109 | 0.492 | – | -0.139 | 0.284 | – | 0.174 | 0.145 | 0.272
CASP7 isoform 3 (UniProt P55210) | 0.133 | – | -0.105 | 0.217 | – | 0.118 | – | – | – | –
CCNT2 (UniProt O60583) | – | 0 | -0.105 | – | -0.029 | – | -0.025 | -0.08 | -0.176 | -0.027
CCDC57 (UniProt Q2TAC2) | 0.044 | – | 0.031 | -0.051 | – | -0.021 | 0.003 | – | 0.012 | 0.026
CRLS1 (UniProt Q9UJA2) | -0.034 | – | – | 0.019 | – | – | – | – | -0.019 | 0.074
CPNE5 (UniProt Q9HCH3) | 0.074 | – | – | -0.175 | – | – | – | – | 0.087 | -0.879 (active)
CLINT1 (UniProt Q14677) | – | -0.106 | -0.12 | – | -0.176 | 0.035 | – | 0.031 | -0.097 | -0.057
CRTC3 (UniProt Q6UUV7) | – | – | 0.04 | – | – | 0.094 | -0.146 | – | 0.02 | 0.075

Target | log2 fold change (erlotinib) | log2 fold change [1] | log2 fold change [2] | log2 fold change [3] | log2 fold change [4] | log2 fold change [5] | log2 fold change [6] | log2 fold change [7] | log2 fold change [8] | log2 fold change [9]
C5orf30 (UniProt Q96GV9) | – | 0.267 | -0.056 | – | 0.062 | – | – | -0.347 | 0.01 | 0.128
CSNK1A1 isoform 3 (UniProt P48729) | – | – | – | – | – | 0.111 | – | – | – | –
CARD9 (UniProt Q9H257) | -0.173 | 0.211 | – | 0.056 | -0.184 | – | 0.129 | -0.058 | – | –
CAV2 (UniProt P51636) | -0.01 | -0.066 | – | 0.076 | -0.018 | -0.559 | – | 0.057 | 0.025 | -0.021
CLN3 (UniProt Q13286) | 0 | – | 0.025 | 0.162 | – | 0.117 | -0.05 | – | 0.055 | 0.026
CFAP47 (UniProt Q6ZTR5) | – | -0.734 (active) | 0.053 | – | 0.355 | -0.123 | – | 0.132 | – | –
CCDC167 (UniProt Q9P0B6) | 0.068 | – | 0.008 | -0.041 | – | 0.054 | 0.072 | – | 0.054 | 0.224
CLCN5 isoform 2 (UniProt P51795) | -0.009 | – | – | 0.064 | – | – | 0.125 | – | -0.098 | -0.011
CASP10 isoform 4 (UniProt Q92851) | – | 0.138 | 0.026 | – | 0.124 | -0.046 | 0.051 | -0.04 | -0.13 | -0.21
COMMD1 (UniProt Q8N668) | -0.136 | – | -0.241 | 0.15 | – | -0.088 | 0.066 | – | 0.037 | -0.083
CHPT1 (UniProt Q8WUD6) | – | 0.181 | 0.24 | – | 0.078 | – | 0 | -0.024 | -0.004 | 0.01
C6orf120 (UniProt Q7Z4R8) | -0.2 | – | – | 0.134 | – | -0.003 | -0.009 | – | 0.005 | 0.028
COMMD3-BMI1 (UniProt R4GMX3) | – | -0.043 | -0.051 | – | 0.077 | – | – | -0.169 | -0.191 | 0.095
CFAP58 (UniProt Q5T655) | – | – | – | – | – | – | 0.047 | – | – | –
CCDC187, A0A1W2PQX5 | – | -0.124 | -0.079 | – | 0.169 | – | -0.055 | 0.013 | – | –
CA1 (UniProt E5RIF9) | – | – | 0.096 | – | – | 0.135 | – | – | 0.014 | -0.453
CCNL1 (UniProt Q9UK58) | -0.001 | – | – | 0.094 | – | – | – | – | – | –
CAD (UniProt H7BZB3) | – | -0.061 | – | – | 0.242 | – | – | -0.058 | – | –
